INHIBITION data for 106 molecules are collected here from ChEMBL document CHEMBL4513216, “Probing the Open Global Health Chemical Diversity Library for Multistage-Active Starting Points for Next-Generation Antimalarials” (ACS Infect Dis, 2020).

Screen size: about 69,000 compounds; about 8,600 (12%) showed an effect of 50% or more. The sample holds strong results, similar compounds and a random draw of the others, so the mix is not that of the screen.

In the experiment the test system is Plasmodium berghei. Kind of experiment: Screen against P. berghei liver stage (PbLuc), transformed with Luciferase, at 10uM. Format: functional, HepG2. To be noted: tested at 10 uM.
Consider `CCOC(=O)c1sc2ccsc2c1CNC(=O)COC`, for which the INHIBITION was 19.933%. Turning to `O=C(NCC(O)c1ccccc1)Nc1cccs1` (stereo unspecified), the INHIBITION was -39.3%. Under `CC(C)c1nn(C)c(Cl)c1CNCc1ccc2c(c1)OCCO2` stands 1.5%.

With `C[C@H](C(=O)N1Cc2ccccc2CC2(CCCN2C)C1)c1ccccc1` (stereo partly specified), the INHIBITION is given as 51.6%. The figure for `COc1ncc(NS(=O)(=O)c2cccc(C)c2)c(OC)n1` is 34.6%; for `Cc1cc(=O)[nH]c(-n2nc(C)c(CCC(=O)NCc3ccco3)c2C)n1` it is 6.09%.

Consider `O=C1COC2(CCN(Cc3cccnc3)CC2)CN1`, for which the INHIBITION stood at 18.2%. For the molecule `Cc1noc(-c2ccnc(Oc3ccc(CN4CCCC4)cc3F)c2)n1`, the INHIBITION was found to be 87.4%.

For `COc1c(C2CCCN2CC(=O)N(C)Cc2ccco2)c(C)nn1C` (stereo unspecified), the INHIBITION was found to be 89.4%. Under `COCC1CC2(CCN(Cc3ccccn3)CC2)CN1c1ncccn1` (stereo unspecified) stands 8.67%; under `COCCN(C)C[C@@H]1CN(C(=O)c2cccc(C(F)(F)F)c2)C[C@@H]1CO`, 23.5%; under `CCN(Cc1c(F)cccc1Cl)c1cc(C2CCNCC2)nc(C)n1`, 39.6%.

With `Cc1cnn(CC2CCCN2c2ncnc3sccc23)c1` (stereo unspecified), the INHIBITION worked out at 56.1%. Under `Cc1c(CN(C)C(=O)c2ccnn2C)cnn1C` stands 31.7%. The figure for `Cc1cnc(C(=O)N2C[C@@H]3CC[C@H]2CN(Cc2cscn2)C3)[nH]1` is 42.1%; for `COCCN1CCCC2(CCN(Cc3noc(C4CCCC4)n3)C2)C1=O` (stereo unspecified) it is 9.56%; for `O=C(N1CCCC1)N1CCC2(CC1)CN(c1cccnc1)C(=O)CO2` it is 82.9%.

Regarding `Cc1c(CN2CCCC2(C)C(=O)NC2CCCC2)cnn1C` (stereo unspecified), the INHIBITION is reported as 1.62%. As for `O=C(c1ccncc1)N1CCc2c(COCC3CC3)cncc2C1`, the INHIBITION is listed as -1.55%. Take `Cc1cccc(CN2CCN(C(=O)c3cc(C4CC4)[nH]n3)CC2)c1`: the INHIBITION amounted to -24.2%. Under `CCC(C)c1cc(C(=O)N(CC(=O)NC)c2cccc(F)c2)on1` (stereo unspecified) stands 3.04%; under `CN(CCn1cncc1-c1cnc(N2CCOCC2)nc1)C1CCCC1`, -11.05%; under `COCCCOc1ccc(C(=O)N(C)CCC(C)C)cn1`, 39.7%. Under `COc1ccc(CN2C[C@@H]3COC[C@]3(COc3cccnc3)C2)cc1` stands 24%; under `CC(C)Oc1ccc(CNC(=O)CCN2C(=O)CCC2=O)cc1F`, -38.75%. The figure for `Cc1cc(NC(=O)CCn2nc(C)c3ccccc32)n(C(C)C)n1` is 59%; for `COc1c(Br)c(CC2CC(CO)=NO2)c(OC)c2c1OCO2` (stereo unspecified) it is 22.6%.

`CCn1cc(S(=O)(=O)N2CCC(C)CC2)c(C)n1`: the INHIBITION stood at 4.35%. The figure for `COc1ccc(CNCC2CNc3cc(C)nn3C2)cn1` (stereo unspecified) is -6.185%; for `Cc1noc(C)c1C(=O)NCc1ccc(N2CCOCC2)nc1` it is 5.03%. Under `OC1CCN(Cc2ccc(CNc3ncc(Cl)cc3F)cc2)CC1` stands 63.7%; under `O=C1N[C@H]2OCCC[C@H]2[C@H](c2ccccc2C(=O)O)N1`, -0.495%.

As for `O=C(c1ccc(C2CCCN2C(=O)c2ccc[nH]2)s1)N1CCSCC1` (stereo unspecified), the INHIBITION was determined as -32.2%. The figure for `CC(=O)Nc1ccc(CNc2ccn(Cc3ccccc3)n2)cc1` is -51.8%; for `CN(C)C1COC2(CCN(Cc3ccc4c(c3)OCO4)CC2)C1` (stereo unspecified) it is -50.4%; for `Cn1ncc(N2CCOC(CCNC(=O)CO)C2)cc1=O` (stereo unspecified) it is 25.8%. Under `CCCN1CCCn2c(nc(CNC(=O)c3nccn3C)cc2=O)C1` stands 66.8%; under `Cc1cc(NC2CCN(c3ccc(F)cc3)CC2)n2nc(C)cc2n1`, 8.07%; under `COc1ccc(-c2n[nH]cc2CNC2CCN(C3CC3)CC2)cc1`, -39.6%. For the molecule `O=S1(=O)CCN2C(=N1)Oc1ccc(Cl)cc12`, the INHIBITION was 30.5%.

Consider `COc1ccnc(N2CCC(OCCN3CCCCC3)C2)n1` (stereo unspecified), for which the INHIBITION is 42.4%. The figure for `Cc1cc(NCC2(O)CCOCC2)c2ccccc2n1` is 26%; for `CCc1c(C(=O)N2CCC(CC(N)=O)CC2)cnn1C(C)(C)C` it is 47.1%. Under `O=C(c1cc(Br)ccc1-n1cnnn1)N1CCCC1` stands 28.6%; under `COc1ccc(CN2CCC3(CCN(c4cccnc4)C3=O)C2)cc1` (stereo unspecified), 8.67%; under `COc1cccc(NC(=O)N2CCC(O)(C(F)(F)F)C2)c1` (stereo unspecified), 79.1%. Under `CC(=O)NCc1cncc(C2CCCN2C2CCOCC2)n1` (stereo unspecified) stands -4.15%; under `Cc1noc(-c2ccc(N(C)Cc3cccnc3)nc2)n1`, 28.7%; under `O=C(c1nc2c(o1)CN(CC1CCC1)C2)N1CCCC1`, -15.6%.

Regarding `CCN1CCC(NC(=O)CN2CCCC2Cn2cccn2)CC1` (stereo unspecified), the INHIBITION is reported as 19%. On to `CC(C)(C)c1ncc(CNCC2CCCn3ccnc32)s1` (stereo unspecified), for which the INHIBITION is on record as -7.66%. The figure for `COc1ccc(-c2cnc(CN(CC(N)=O)C3CCCC3)o2)cc1` is 19.9%; for `COc1ccc(Oc2cccc(C#N)n2)cc1CN1CCCC1` it is 25.4%. As for `CN(Cc1cccc(OC(F)(F)F)c1)C(=O)c1cnsn1`, the INHIBITION is given as 68.6%.

For `Cn1cc(-c2cnc(N3CCOCC3)nc2)cc1C(=O)NCCC#N`, the INHIBITION is reported as 47.4%. Regarding `Nc1nccnc1C(=O)NC1CCCN(Cc2c(F)cccc2F)C1` (stereo unspecified), the INHIBITION was 21.8%. The figure for `Cc1ccc(CCc2nc(C3CCOC3)no2)o1` (stereo unspecified) is 29%; for `CC(C)CN1C(=O)C2(CCN(CC3CCOCC3)C2)c2ccccc21` (stereo unspecified) it is 71.9%. Turning to `CC(C)Sc1ncccc1C(=O)NCc1ccc(CS(C)(=O)=O)cc1`, the INHIBITION stood at 14.4%. The figure for `CC(CNS(N)(=O)=O)Oc1cccc(Cl)c1` (stereo unspecified) is 14.9%. Under `COc1ccc(C2CCN(Cc3cscn3)CC2)cc1` stands 37.7%. The figure for `CC1(C)Cc2ccccc2-c2nc(NCCO)[nH]c(=O)c21` is -4.74%; for `Fc1ccc2c(c1)C1(CCNCC1)CC2NC1CC1` (stereo unspecified) it is 95.5%; for `Cc1nn(C)c(C)c1NC(=O)CN1CCOC(Cn2cccn2)C1` (stereo unspecified) it is 47.1%.

In the case of `CCc1noc(CS(=O)(=O)C/C=C/c2ccccc2)n1`, the INHIBITION came to 12.4%.

For the molecule `Cc1cc(CNc2ccc(-c3nc(C4CC4)no3)cn2)no1`, the INHIBITION is recorded as -28.3%. The figure for `Cn1cc(Br)c(=O)c(NS(=O)(=O)c2ccccc2F)c1` is -1.38%. In the case of `Cc1nc[nH]c1-c1nccn1CCN1CCOC1=O`, the INHIBITION is given as 55.5%. Under `c1cncc(CN2CCC3(CC2)CC(c2cccnc2)CO3)c1` (stereo unspecified) stands -35%; under `COc1ccc(C(C)NC(=O)Cn2ccc(=O)n(C)c2=O)cc1F` (stereo unspecified), -29.8%. Under `COCCN1C[C@@H]2CN(Cc3ccc(F)cc3)C[C@@H]2C1=O` stands 0.112%; under `NC(=O)CC1CCCN(c2cncc(OCc3ccccc3)n2)C1` (stereo unspecified), 27.6%; under `COc1ccc(CN2CCCC2c2cccc(F)c2)c(OC)c1OC` (stereo unspecified), 16%.

Take `CCS(=O)(=O)c1ccc2c(c1)N1CCS(=O)(=O)N=C1O2`: the INHIBITION amounted to 20.1%. Under `CCC(CC)CN1CCC2(CCCN(c3ncccn3)C2)C1` (stereo unspecified) stands 62.5%; under `CN(Cc1cc2n(n1)CCNC2)Cc1noc(C2CCC2)n1`, 51%; under `O=C(Nc1cccc(N2CCCC2)c1)C1CCCN1c1nccs1` (stereo unspecified), 48.9%. `CCOCC1CN(S(=O)(=O)CC)Cc2cnn(CC3CC3)c21` (stereo unspecified): the INHIBITION is 31.7%.

On to `CCCc1cc(CNC2CCN(c3nc(C)cc(C)n3)CC2)on1`, for which the INHIBITION came to 35.2%. Under `O=C(c1cnco1)N1CCCC(Cc2cccc3ncccc23)C1` (stereo unspecified) stands 51.2%; under `O=C(Cn1cnnn1)NCC1(O)CCCc2ccccc21` (stereo unspecified), 64.7%. Under `CNc1nc(CNC(=O)Nc2ccc(SC)c(F)c2)cs1` stands -4.35%; under `Cc1csc(NC(=O)c2cnc(C3CCCN3)cn2)n1` (stereo unspecified), 80.9%. Under `Cn1ncnc1NCc1ccc(F)cc1` stands -42.8%; under `Cn1ccnc(Nc2ccc3c(c2)CCN3C(=O)c2ccoc2)c1=O`, -21.6%; under `O=C1CC(c2cccnc2)c2c(c(C(=O)O)cn2-c2cccc(F)c2)N1` (stereo unspecified), -18.3%.

Take `CNC(=O)[C@@H]1[C@@H](c2ccccc2)CN2CCN(Cc3cccs3)C[C@H]12`: the INHIBITION is 41.1%.

As to `CN(C)C(=O)c1c[nH]nc1C1CCN(S(=O)(=O)c2ccc(Cl)cc2)CC1`, the INHIBITION was 24.8%. For the molecule `CCc1n[nH]c(C2CN(CCCS(C)(=O)=O)CCO2)n1` (stereo unspecified), the INHIBITION was determined as 9.14%. The figure for `COc1ccc(CN(Cc2cncn2C)CC2CCCO2)cc1` (stereo unspecified) is 35.2%; for `COc1c(C)cnc(CN2CCCC2Cn2nc(C)nc2C)c1C` (stereo unspecified) it is 27.6%; for `COCCNc1cc(-c2cccc(C(=O)O)c2C)c2cc[nH]c2n1` it is 58.5%. The figure for `CNC(=O)[C@H]1C[C@H]2OCC[C@H]2N(Cc2ccc(F)cc2)C1` is 33%; for `COc1ccc2c(c1)CN(C)C(=O)CCN2CC(O)C(C)(C)C` (stereo unspecified) it is 17.7%; for `Cc1ccc(CN2CCO[C@@H]3C[C@@H](C(=O)NC(C)C)C[C@H]32)o1` it is -26.5%. Under `N#Cc1cc(F)c(NCCc2ccc(S(N)(=O)=O)cc2)c(F)c1` stands 37.8%; under `COCc1ccc(CNC(=O)C2=NN(c3ccccc3)C(=O)CN2)cc1`, 51.6%. Take `Cc1ccc(N2CCCC(NCc3ccc4c(c3)CCO4)C2)nn1` (stereo unspecified): the INHIBITION turned out to be 7.12%. Under `Cc1noc(C)c1CCC(=O)N1CCOCC1CC(=O)N1CCCC1` (stereo unspecified) stands -14.1%; under `COc1ccc(F)cc1C(=O)C1CCCN(Cc2ccc(C)s2)C1` (stereo unspecified), 43.9%. The figure for `CC(Nc1nc2c(cnn2C)c(=O)[nH]1)c1ccc(F)cc1` (stereo unspecified) is 23.1%. In the case of `Cc1ccc(S(=O)(=O)NC(=O)CCc2ccccc2)cc1N(C)C`, the INHIBITION was 12.589%. The figure for `Cc1cnc(CN(C)C2CCN(Cc3nc4ccccc4o3)C2)o1` (stereo unspecified) is 13.3%; for `COc1cncc(-n2ccnc2-c2ccc(C(=O)O)s2)c1` it is 14.6%. The figure for `O=C(CSC(F)(F)F)N1CCC2(CCCN(C3CCOCC3)C2=O)C1` (stereo unspecified) is -36.6%; for `c1cc(-c2noc(CN3CCn4c(nnc4C4CC4)C3)n2)cs1` it is -14.65%.
